Data as given in PubChem BioAssay (NCI).
This is part of a sample that, as a whole, favours compounds with a hit. Of some 83,000 tested, about 20% had one in any assay.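 Step 1: grow cells in 96-well plates. Step 2: add test compound at a single concentration. Step 3: incubate 48 h. Step 4: record percent growth.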 Values without a mark were called inactive. Active and inactive are the calls of the source. How the source made its calls: active means growth percent below 10; inactive means the rest.

Experiments:
Assay in all cases: NCI-60 one-dose screen, 48 h (100 = growth as untreated, 0 = no growth, -100 = all killed)
Conditions in all cases: 10 µM unless noted
NCI-H23 lung = system: NCI-H23 lung
NCI-H226 lung = system: NCI-H226 lung
NCI-H322M lung = system: NCI-H322M lung
HOP-62 NSCLC = system: HOP-62 NSCLC
NCI-H460 lung = system: NCI-H460 lung
HOP-92 NSCLC = system: HOP-92 NSCLC
NCI-H522 lung = system: NCI-H522 lung
A549/ATCC NSCLC = system: A549/ATCC NSCLC
786-0 renal = system: 786-0 renal
COLO 205 colon = system: COLO 205 colon
DU-145 prostate = system: DU-145 prostate
K-562 leukemia = system: K-562 leukemia
MALME-3M melanoma = system: MALME-3M melanoma
MDA-MB-231 breast = system: MDA-MB-231 breast
RXF 393 renal = system: RXF 393 renal
SF-268 CNS = system: SF-268 CNS
SF-295 CNS = system: SF-295 CNS
SF-539 CNS = system: SF-539 CNS
UACC-257 melanoma = system: UACC-257 melanoma
M14 melanoma = system: M14 melanoma

Row | Structure (SMILES) | growth (NCI-H23 lung) | growth (NCI-H226 lung) | growth (NCI-H322M lung) | growth (HOP-62 NSCLC) | growth (NCI-H460 lung) | growth (HOP-92 NSCLC) | growth (NCI-H522 lung) | growth (A549/ATCC NSCLC) | growth (786-0 renal) | growth (COLO 205 colon) | growth (DU-145 prostate) | growth (K-562 leukemia) | growth (MALME-3M melanoma) | growth (MDA-MB-231 breast) | growth (RXF 393 renal) | growth (SF-268 CNS) | growth (SF-295 CNS) | growth (SF-539 CNS) | growth (UACC-257 melanoma) | growth (M14 melanoma)
1 | CC(C)(C)OC(=O)N1C=C/C(=C\Cn2cc(-c3ccccc3)nn2)CC1 | 65% | 72% | 80.9% | 89.3% | 84.7% | 62.9% | 74.6% | 83.8% | 79.6% | 109% | 88.2% | 41.4% | 65.7% | 75.9% | 91.8% | 81% | 61% | 79.5% | 66% | 56.5%
2 | CCOC(=O)C(=Cc1ccccc1[N+](=O)[O-])C(=O)OCC | 14.4% | 42.3% | 89.2% | 27.3% | 49.5% | 9.84% (active) | -1.64% (active) | 53.6% | 28.2% | -42.2% (active) | -51.5% (active) | 0.762% (active) | 67.3% | 9.18% (active) | 0.0546% (active) | 13.3% | 95.5% | -15.5% (active) | 42% | 25.2%
3 | CCn1cc(-c2ccnc(NCCNS(=O)(=O)c3ccc(Br)cc3)c2)c(-c2cccc(OC)c2)n1 | -96.1% (active) | 72.9% | 85.3% | 81.4% | 78.4% | 51.1% | 56.7% | 62.4% | 71.3% | 93.5% | 84.7% | 42.1% | 70.9% | 80.8% | 99.8% | 71.5% | 95.4% | 78.3% | 89.8% | 83.3%
4 | CC1(C)CC[C@]2(C(=O)O)CC[C@]3(C)[C@H](CC[C@@H]4[C@@]5(C)CCC(=O)C(C)(C)[C@@H]5CC[C@]43C)[C@H]2[C@H]1OC(=O)C(F)(F)F | -62.4% [100 µM] (active) | -51.2% [100 µM] (active) | -65.6% [100 µM] (active) | -79.6% [100 µM] (active) | -66.1% [100 µM] (active) | -79.6% [100 µM] (active) | -71.2% [100 µM] (active) | -52.7% [100 µM] (active) | -72.7% [100 µM] (active) | -72% [100 µM] (active) | -53.4% [100 µM] (active) | 1.66% [100 µM] (active) | -65% [100 µM] (active) | -62.3% [100 µM] (active) | -82.1% [100 µM] (active) | -92.4% [100 µM] (active) | -62.5% [100 µM] (active) | -86% [100 µM] (active) | -87% [100 µM] (active) | -35.2% [100 µM] (active)
5 | FC(F)(F)c1ccc2c(c1)Sc1ccccc1N2 | 96.4% | 94% | 103% | 97% | 104% | 79.9% | 84.9% | 95.4% | 89.6% | 110% | 97.1% | 93.6% | 100% | 99.5% | 96.6% | 92.9% | 97.2% | 97.8% | 112% | 98.3%
6 | Cc1cccc(/C=C2\N=C(c3ccccc3)N(c3ccc(S(N)(=O)=O)cc3)C2=O)c1 | 90% | 110% | 97.5% | 83.5% | 93.2% | 105% | 82.5% | 75.7% | 95.2% | 104% | 97% | 90.9% | 82.7% | 96.7% | 102% | 91.4% | 86.5% | 72.2% | 94.4% | 107%
7 | COc1ccc(C(=O)CSc2nccc(Nc3ccc(C(=O)O)cc3)n2)cc1 | 99.2% | 92.8% | 106% | 99.7% | 103% | 97.4% | 92.9% | 99.7% | 103% | 107% | 107% | 115% | 93% | 102% | 99% | 96.6% | 104% | 99.9% | 96.6% | 92.1%
8 | O=C(NCCO)c1cccnc1 | 102% | 92.7% | 95.9% | 91.9% | 98.9% | 82.7% | 73% | 88.5% | 97% | 105% | 109% | 95.2% | 105% | 112% | 112% | 100% | 101% | 101% | 87.7% | 104%
9 | NC1=NC(=O)NC1(c1ccccc1)c1ccccc1 | 91.9% | 99% | 99.2% | 95.6% | 108% | 85.3% | 95.1% | 93.3% | 135% | 103% | 99.5% | 89.5% | 93.3% | 94% | 102% | 103% | 117% | 104% | 103% | 98.6%
10 | COc1ccc2c(c1)C(C)Cc1c(ncnc1-n1cnc3ccccc31)N2C (stereo not given) | 32.3% | 41.5% | 54.9% | 24.1% | 11.8% | 45.1% | -18.9% (active) | 21.4% | 29% | -28.7% (active) | 23.7% | 14.2% | 92.3% | 12.9% | 12.8% | 37.4% | 13.6% | 4.91% (active) | 67.2% | 18.3%
11 | CCOC(=O)c1nn(C2CCCCO2)c2ccc(NC(=O)CN3CCCC3)cc12 (stereo not given) | 110% | 110% | 89.7% | 92.7% | 100% | 106% | 97.9% | 100% | 93.3% | 126% | 104% | 100% | 102% | 104% | 133% | 93% | 98.5% | 95.7% | 91.3% | 98.2%
12 | CC(C)(C)c1cc(C(=O)Nc2ccc(C(=O)NCCN)cc2)cc(C(C)(C)C)c1 | 85% | 84.2% | 58.3% | 67% | 3.53% (active) | 26.1% | 40.3% | 39.3% | 32.2% | -77.7% (active) | 40.5% | -42.5% (active) | 15.1% | -43.7% (active) | 19.5% | 57% | 36.4% | -52.8% (active) | 68.6% | -71% (active)
13 | C[C@@H]1C[C@H]2C(=O)O[C@@H](C)[C@H](NC(=O)[C@H](Cc3cc(F)cc(F)c3)NC(=O)Nc3ccc(Cl)cc3F)C(=O)N3C[C@H](O)C[C@H]3C(=O)N3CCN(C)C[C@H]3C(=O)N[C@@H](C)C(=O)N2C1 | 36.2% | 52.6% | 72.8% | 47.8% | 36% | 37.8% | 26.7% | 53.6% | 74.1% | 12% | 41.3% | 27.7% | 45.4% | 27.9% | 88.1% | 29.1% | 38.9% | 51.3% | 19.8% | 72.9%
14 | Cc1ccc(S(=O)(=O)n2cc(C(=O)C(=O)N3CCCCC3)c3ccccc32)cc1 | 55.1% | 87.5% | 92.9% | 80.3% | 91.9% | -0.0596% (active) | 70.2% | 120% | 88.7% | 109% | 97.1% | 69.9% | 84.8% | 75.2% | 113% | 78% | 60.4% | 90.6% | 101% | 89.4%
